Source: PubChem BioAssay (NCI)
Compounds without any hit were thinned out: in the full panel of roughly 83,000, 20% have a hit.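 Single-concentration screen, 48 h exposure, 96-well plates. Endpoint: percent growth. Below 10 = active.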 A number with no mark means an inactive call. Active and inactive are the calls of the source.

Key:
Assay in all cases: NCI-60 one-dose screen, 48 h (100 = growth as untreated, 0 = no growth, -100 = all killed)
Conditions in all cases: 10 µM unless noted
DU-145 prostate = tested on: DU-145 prostate
K-562 leukemia = tested on: K-562 leukemia
MALME-3M melanoma = tested on: MALME-3M melanoma
MDA-MB-231 breast = tested on: MDA-MB-231 breast
SF-268 CNS = tested on: SF-268 CNS
SF-295 CNS = tested on: SF-295 CNS
SF-539 CNS = tested on: SF-539 CNS
UACC-257 melanoma = tested on: UACC-257 melanoma
HCT-15 colon = tested on: HCT-15 colon
HT29 colon = tested on: HT29 colon
SNB-75 CNS = tested on: SNB-75 CNS
SNB-19 CNS = tested on: SNB-19 CNS
U251 CNS = tested on: U251 CNS
PC-3 prostate = tested on: PC-3 prostate
SK-MEL-5 melanoma = tested on: SK-MEL-5 melanoma
UACC-62 melanoma = tested on: UACC-62 melanoma
LOX IMVI melanoma = tested on: LOX IMVI melanoma
SK-MEL-28 melanoma = tested on: SK-MEL-28 melanoma

Row | Structure (SMILES) | growth (DU-145 prostate) | growth (K-562 leukemia) | growth (MALME-3M melanoma) | growth (MDA-MB-231 breast) | growth (SF-268 CNS) | growth (SF-295 CNS) | growth (SF-539 CNS) | growth (UACC-257 melanoma) | growth (HCT-15 colon) | growth (HT29 colon) | growth (SNB-75 CNS) | growth (SNB-19 CNS) | growth (U251 CNS) | growth (PC-3 prostate) | growth (SK-MEL-5 melanoma) | growth (UACC-62 melanoma) | growth (LOX IMVI melanoma) | growth (SK-MEL-28 melanoma)
1 | Nc1ncc(-c2ccc3ncnc(N4CCc5cc(F)c(F)cc54)c3c2)cn1 | 26% | 48.7% | 17.4% | 26.9% | 29.5% | 20.7% | 18.9% | 45% | 23.1% | 33.1% | 27.3% | 43.1% | 41.2% | 17.7% | 16.2% | 9.67% (active) | 11.1% | 33.2%
2 | CCCCCc1ccc(S(=O)(=O)Nc2cccc(-c3csc(NCCN4CCN(C)CC4)n3)c2)cc1 | 74.3% | 0.356% (active) | -36.7% (active) | 64.3% | 80.9% | 107% | 76.4% | 38.1% | -13.2% (active) | 19.3% | 92.8% | 79.9% | 45.7% | 65.7% | -31.1% (active) | 85.4% | -66.9% (active) | 78%
3 | N#Cc1cnc2ccc(-c3cnc(N)nc3)cc2c1N1CCc2cc(F)c(Cl)cc21 | 13.3% | 12% | -11.6% (active) | 14.9% | 5.13% (active) | -8.96% (active) | -12.5% (active) | 8.92% (active) | 4.26% (active) | 11.4% | 19.1% | 12.2% | 10.3% | 2.78% (active) | -92.3% (active) | -17.2% (active) | 2.73% (active) | 7.06% (active)
4 | CCCCCc1ccc(S(=O)(=O)Nc2cccc(-c3csc(NC(=O)CCCCCN4CCN(CCO)CC4)n3)c2)cc1 | 83% | -21.3% (active) | 29.8% | 75.7% | 83.2% | 91.5% | 67.3% | 86.7% | 43.1% | 11.4% | 98.5% | 85.9% | 65.8% | 68.1% | 66.1% | 87.6% | -60.3% (active) | 71.1%
5 | COc1c(N2CC3CCCNC3C2)c(F)cc2c(=O)c(C(=O)N/N=C/c3c[nH]c4ccccc34)cn(C3CC3)c12 (stereo unspecified) | 104% | 3.26% (active) | 118% | 95.3% | 91.9% | 110% | 88.2% | 121% | 57.4% | 50.5% | 99.5% | 103% | 99.2% | 76.9% | 95.3% | 103% | 90.2% | 104%
6 | c1ccc(C(c2nc3ncncc3[nH]2)N2CSc3nc4ncncc4n3C2)cc1 (stereo unspecified) | 34.1% | 24.8% | 58.5% | 49.7% | 66.8% | 39.6% | 49.5% | 76% | 80.4% | 42.7% | 45% | 96.9% | 92.1% | 78.2% | 85.1% | 27.5% | 13.2% | 98.4%
7 | COc1ccc(NC(=O)CSc2nnc(-c3ccc4nc(-c5ccc(OC)c(OC)c5)[nH]c4c3)o2)cc1OC | 91.3% | 108% | 83.3% | 93.5% | 93.3% | 107% | 93.3% | 106% | 108% | 105% | 100% | 113% | 112% | 102% | 88.3% | 92% | 98% | 97%
8 | Cn1ccnc1C(=O)/C=C/c1ccc(NC(=O)c2c(F)c(F)c(F)c(F)c2F)cc1 | 106% | 80.7% | 104% | 108% | 96% | 106% | 108% | 113% | 85.9% | 112% | 103% | 98.3% | 99% | 100% | 91.2% | 97.2% | 81.6% | 105%
9 | CCC(CC)N1C(=O)/C(=c2\sc3n(c2=O)NC2C(N=3)N(CC)C(=O)N2CC)c2ccccc21 (stereo unspecified) | 52% | 26% | 65.2% | 53.2% | 63.4% | 20.3% | 25.2% | 86.1% | 34.5% | 44.7% | 67.9% | 71.4% | 58.9% | 43.9% | 55.6% | 39.9% | 39.3% | 57%
10 | Cn1ccnc1C(=O)/C=C/c1ccc(CNC(=O)c2c(F)c(F)c(F)c(F)c2F)cc1 | 17.7% | 21.1% | 97% | 30.3% | 29.4% | 90.4% | 2.82% (active) | 77% | 11.8% | 14.7% | 96.3% | 42.2% | 45.6% | 35.2% | 75.7% | 54.9% | -66.4% (active) | 90.8%
11 | CCOP(=O)(OCC)OC[C@]12CCC(C)(C)C=C1[C@H]1CC[C@@H]3[C@@]4(C)CC[C@H](OP(=O)(OCC)OCC)C(C)(C)[C@@H]4CC[C@@]3(C)[C@]1(C)CC2 | -70.2% (active) | 4.74% (active) | -12.8% (active) | -55.2% (active) | -59.7% (active) | -66.2% (active) | -84.1% (active) | -8.01% (active) | -73.3% (active) | -42.4% (active) | -11.5% (active) | -12.4% (active) | -84.9% (active) | 0.0741% (active) | -93.4% (active) | -29.4% (active) | -90.1% (active) | -31% (active)
12 | COc1cc(/C=C2\C(=O)Nc3ccccc32)ccc1OCc1ccc(F)cc1 | 106% | 104% | 99.8% | 100% | 105% | 102% | 102% | 118% | 101% | 105% | 106% | 99.3% | 106% | 101% | 102% | 92.7% | 97.3% | 110%
13 | CCCCCc1ccc(S(=O)(=O)Nc2cccc(-c3csc(NC(=O)CNCCN(C)C)n3)c2)cc1 | 84.8% | 9.48% (active) | 74% | 93.5% | 78.6% | 95.5% | 91.1% | 96.1% | 26.5% | 53.9% | 87.5% | 90.4% | 69.4% | 64.7% | 73.2% | 102% | 33.2% | 90.6%
14 | O=C(CNc1nc(-c2cccc([N+](=O)[O-])c2)cs1)Nc1cccc(Cl)c1 | 112% | 97.1% | 104% | 101% | 99.7% | 102% | 101% | 118% | 98.4% | 116% | 101% | 99.5% | 106% | 98.5% | 103% | 92.7% | 115% | 104%
15 | CC(c1ccccc1)N1CSc2nc3ncncc3n2C1 (stereo unspecified) | 33.3% | 20.9% | 38.2% | 32.7% | 28.4% | 21.6% | 23.5% | 44.5% | 37.3% | 30.4% | 51.5% | 99.5% | 70.6% | 42.4% | 49.3% | 20.6% | 10.1% | 96.9%
16 | O=C(O)c1ccc(-n2cc(CNc3cc(F)c(F)c(F)c3)c(-c3ccc(F)cc3)n2)cc1 | 98.3% | 71.1% | 76.5% | 95.4% | 105% | 72.3% | 93.5% | 105% | 68.1% | 108% | 100% | 95.3% | 97.8% | 79.2% | 81.2% | 64.9% | 105% | 85.9%
17 | COc1cc(/C=C2\C(=O)Nc3ccccc32)ccc1OCc1ccc(Cl)cc1 | 98.7% | 98.5% | 95.5% | 99% | 98.6% | 103% | 98% | 125% | 93.9% | 109% | 104% | 97.1% | 107% | 94.8% | 103% | 87.6% | 99.8% | 92.9%
